# PubChem BioAssay AID1159580 (chemical genetic matrix, 2015)
# Where “and” joins values, the source holds several entries; their conditions need not be identical. Equal values may be shown once. In all, about 5,500 compounds went through this assay and about 2,000 (36%) were called active. Roughly 18% stayed inconclusive and do not appear here. The list shows a part of the results. A number with no mark means an inactive call. Cut-off read from the data, not from the text of the source: active = normalized growth mostly below about 0.91 (no sharp cut-off); inconclusive = no clear call, values can overlap the other calls; inactive = mostly above about 0.92.
# Assay: chemical genetic growth profiling, strain panel (AID 1159580);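 note: tested at 20 µM; growth read once vehicle control cultures reached saturation at 30 °C; 1 = growth at the plate median or of vehicle wells; lower values mean less growth of the strain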
# Conditions: S. cerevisiae deletion strains, growth OD
compound,measurement,setting,value
O=C1[C@H](CCC(O)c2ccc(F)cc2)[C@@H](c2ccc(O)cc2)N1c1ccc(F)cc1 (stereo partly specified),normalized growth,"locus YAL013W, strain DEP1, hits give low values",0.988
same,normalized growth,"locus YAL021C, strain ccr4, hits give low values",0.999
same,normalized growth,"locus YAL026C, strain drs2, hits give low values",0.976
same,normalized growth,"locus YAL030W, strain snc1, hits give low values",0.968
same,normalized growth,"locus YBL061C, strain skt5, hits give low values",0.973
same,normalized growth,"locus YBR009C, strain hhf1, hits give low values",0.981
same,normalized growth,"locus YBR021W, strain FUR4, hits give low values",0.962
same,normalized growth,"locus YBR023C, strain chs3, hits give low values",0.979
same,normalized growth,"locus YBR171W, strain sec66, hits give low values",0.95
same,normalized growth,"locus YBR229C, strain ROT2, hits give low values",0.99
same,normalized growth,"locus YBR231C, strain swc5, hits give low values",0.976
same,normalized growth,"locus YBR279W, strain paf1, hits give low values",0.987
same,normalized growth,"locus YCL011C, strain gbp2, hits give low values",0.995
same,normalized growth,"locus YCL016C, strain dcc1, hits give low values",0.992
same,normalized growth,"locus YCL029C, strain bik1, hits give low values",0.968
same,normalized growth,"locus YCL069W, strain vba3, hits give low values",0.97
same,normalized growth,"locus YCR088W, strain abp1, hits give low values",0.967
same,normalized growth,"locus YDL005C, strain med2, hits give low values",0.956
same,normalized growth,"locus YDL035C, strain GPR1, hits give low values",0.989
same,normalized growth,"locus YDL040C, strain nat1, hits give low values",0.979
same,normalized growth,"locus YDL074C, strain BRE1, hits give low values",0.985
same,normalized growth,"locus YDL101C, strain DUN1, hits give low values",0.985
same,normalized growth,"locus YDL134C, strain PPH21, hits give low values",0.988
same,normalized growth,"locus YDL185W, strain tfp1, hits give low values",0.966
same,normalized growth,"locus YDL192W, strain arf1, hits give low values",0.977
same,normalized growth,"locus YDR001C, strain nth1, hits give low values",0.976
same,normalized growth,"locus YDR069C, strain doa4, hits give low values",0.966
same,normalized growth,"locus YDR101C, strain arx1, hits give low values",0.981
same,normalized growth,"locus YDR137W, strain rgp1, hits give low values",1.01
same,normalized growth,"locus YDR150W, strain NUM1, hits give low values",0.986
same,normalized growth,"locus YDR159W, strain sac3, hits give low values",0.931
same,normalized growth,"locus YDR162C, strain NBP2, hits give low values",1
same,normalized growth,"locus YDR195W, strain ref2",0.915
same,normalized growth,"locus YDR297W, strain sur2, hits give low values",0.988
same,normalized growth,"locus YDR318W, strain mcm21, hits give low values",0.98
same,normalized growth,"locus YDR334W, strain swr1, hits give low values",0.983
same,normalized growth,"locus YDR335W, strain msn5, hits give low values",0.959
same,normalized growth,"locus YDR388W, hits give low values",0.972
same,normalized growth,"locus YDR392W, strain spt3, hits give low values",1.03
same,normalized growth,"locus YDR502C, strain sam2, hits give low values",0.98
same,normalized growth,"locus YEL003W, strain gim4, hits give low values",0.975
same,normalized growth,"locus YEL037C, strain rad23, hits give low values",0.957
same,normalized growth,"locus YEL061C, strain CIN8 (second series), hits give low values",0.966
same,normalized growth,"locus YEL061C, strain CIN8, hits give low values",0.993
same,normalized growth,"locus YER015W, strain faa2, hits give low values",0.99
same,normalized growth,"locus YER016W, strain bim1, hits give low values",0.968
same,normalized growth,"locus YER110C, hits give low values",0.971
same,normalized growth,"locus YER111C, strain swi4, hits give low values",0.969
same,normalized growth,"locus YER155C, strain BEM2 (second series), hits give low values",0.973
same,normalized growth,"locus YER155C, strain BEM2, hits give low values",1
same,normalized growth,"locus YER167W, strain BCK2, hits give low values",0.986
same,normalized growth,"locus YFR010W, strain ubp6, hits give low values",0.951
same,normalized growth,"locus YGL078C, strain dbp3, hits give low values",0.976
same,normalized growth,"locus YGL086W, strain mad1, hits give low values",0.984
same,normalized growth,"locus YGL167C, strain pmr1, hits give low values",0.965
same,normalized growth,"locus YGL173C, strain kem1, hits give low values",0.979
same,normalized growth,"locus YGL227W, strain vid30, hits give low values",0.974
same,normalized growth,"locus YGL240W, strain doc1, hits give low values",0.978
same,normalized growth,"locus YGL248W, strain PDE1, hits give low values",0.991
same,normalized growth,"locus YGL253W, strain hxk2, hits give low values",0.908 (active)
same,normalized growth,"locus YGR078C, strain PAC10, hits give low values",1
same,normalized growth,"locus YGR135W, strain pre9, hits give low values",0.972
same,normalized growth,"locus YGR229C, strain SMI1, hits give low values",1.01
same,normalized growth,"locus YGR252W, strain gcn5, hits give low values",1.01
same,normalized growth,"locus YHR013C, strain ard1, hits give low values",0.951
same,normalized growth,"locus YHR027C, strain rpn1, hits give low values",0.972
same,normalized growth,"locus YHR030C, strain SLT2, hits give low values",0.983 and 0.956
same,normalized growth,"locus YHR079C, strain IRE1 (second series), hits give low values",0.96
same,normalized growth,"locus YHR079C, strain IRE1, hits give low values",0.961
same,normalized growth,"locus YHR094C, strain hxt1, hits give low values",0.977
same,normalized growth,"locus YHR129C, strain ARP1, hits give low values",0.987
same,normalized growth,"locus YHR142W, strain chs7, hits give low values",0.901
same,normalized growth,"locus YHR200W, strain rpn10, hits give low values",0.974
same,normalized growth,"locus YIL066C, strain RNR3, hits give low values",0.985
same,normalized growth,"locus YIL073C, strain SPO22, hits give low values",0.961
same,normalized growth,"locus YIL125W, strain kgd1, hits give low values",0.99
same,normalized growth,"locus YIR030C, strain dcg1, hits give low values",0.967
same,normalized growth,"locus YJL092W, strain hpr5, hits give low values",0.972
same,normalized growth,"locus YJL095W, strain BCK1 (second series), hits give low values",0.975
same,normalized growth,"locus YJL095W, strain BCK1, hits give low values",0.98 and 1
same,normalized growth,"locus YJL115W, strain asf1, hits give low values",0.983
same,normalized growth,"locus YJL129C, strain trk1, hits give low values",0.877
same,normalized growth,"locus YJL134W, strain LCB3, hits give low values",0.989
same,normalized growth,"locus YJL154C, strain vps35, hits give low values",0.974
same,normalized growth,"locus YJL164C, strain tpk1, hits give low values",0.981
same,normalized growth,"locus YJL166W, strain qcr8, hits give low values",0.952
same,normalized growth,"locus YJL168C, strain set2, hits give low values",0.965
same,normalized growth,"locus YJL187C, strain SWE1 (second series), hits give low values",0.979
same,normalized growth,"locus YJL187C, strain SWE1, hits give low values",0.975
same,normalized growth,"locus YJR043C, strain POL32, hits give low values",0.985
same,normalized growth,"locus YJR066W, strain TOR1, hits give low values",0.929
